Experimental data published in PubChem BioAssay (Tox21).
Records with an inconclusive call do not appear. Unmarked numbers belong to inactive results. The source made the active and inactive calls. Unless noted, calls follow the shape of the full dose curve.

Test system: not listed separately
Experiment: p53 small molecule agonists, cell-based qHTS assay: qHTS cell viability counter screen (AID 1963581); also: nearly all actives have a fitted effect of over 45% in size; also: potency is read from the fitted curve at half-maximal effect
Conditions: p53RE-bla HCT-116 viability, ATP luminescence, 16 h; series mostly up to 66 µM; activity change, negative = cytotoxicity: at the top concentration
Summary of the method: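 Following 5 h attachment, HCT-116 p53RE-bla cells took up compound for 16 h at 37 C; the reporter was read with B/G FRET substrate (2 h RT), and viability then via CellTiter-Glo ATP luminescence.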
% is scaled to controls: 0 for no effect and ±100 for the full control effect.

Structure (SMILES)	activity change, negative = cytotoxicity	Potency
CC1(c2ccc(Oc3ccccc3)cc2)OC(=O)N(Nc2ccccc2)C1=O (stereo not given)	-19.5%	
COc1ccc(C(c2ccc(OC)cc2)C(Cl)(Cl)Cl)cc1	-6.03%	
CC(C)N(C(=O)COc1nnc(C(F)(F)F)s1)c1ccc(F)cc1	-5.18%	
CCC(CC)(CNC(=O)CCCO)c1cccc(OC)c1	8.84% [at 30.3 µM]	
Oc1cccc(Cl)c1	18.1%	
CCOP(=S)(OCC)Oc1ccc(S(C)=O)cc1 (stereo not given)	5.51%	
O=c1[nH]c2ccccc2o1	-8.92%	
C=C(C)[C@H]1CN[C@H](C(=O)O)[C@H]1CC(=O)O	19.4% [at 30.3 µM]	
Oc1ccc(C2(c3ccc(O)cc3)c3ccccc3-c3ccccc32)cc1		45.8 µM (active)
C[C@@H](N)[C@@H](O)c1ccccc1	-0.55% [at 30.3 µM]	
CC(C)(Cl)[N+](=O)[O-]	3.38%	
CC[C@H](C)[C@H]1O[C@]2(C=C[C@@H]1C)C[C@@H]1C[C@@H](C/C=C(\C)[C@@H](O[C@H]3C[C@H](OC)[C@@H](O[C@H]4C[C@H](OC)[C@@H](O)[C@H](C)O4)[C@H](C)O3)[C@@H](C)/C=C/C=C3\CO[C@@H]4[C@H](O)C(C)=C[C@@H](C(=O)O1)[C@]34O)O2		19.1 µM (active)
Cc1ccc2nc3sc(=O)sc3nc2c1	-2.54% [at 13.5 µM]	
O=[N+]([O-])c1c(Cl)c(Cl)cc(Cl)c1Cl	10.9%	
CCCCCCCCCCCCN(C)C	-7.07%	
CCCCN(CCCC)C(=S)[S-].CCCCN(CCCC)C(=S)[S-].[Zn+2]		25.7 µM (active)

Structure (SMILES)	activity change, negative = cytotoxicity	Potency
CCN(CC)C(=S)[S-].CCN(CC)C(=S)[S-].[Zn+2]		4.54 µM (active)
CC(Cc1ccc2c(c1)OCO2)NO (stereo not given)	17.5%	
CS(=O)(=O)c1ccc(C(=O)C2C(=O)CCCC2=O)c(Cl)c1COCC(F)(F)F	1.15%	
CC[C@@H](CO)NC(=O)[C@@H]1C=C2c3cccc4c3c(cn4C)C[C@H]2N(C)C1	0.857% [at 30.3 µM]	
NC(=O)CS(=O)C(c1ccccc1)c1ccccc1 (stereo not given)	-3.36% [at 30.3 µM]	
CCOP(=O)(OCC)Oc1cc(C)nc(C(C)C)n1	-5.52%	
CCOP(=S)(OCC)Oc1cc(C)nc(N(CC)CC)n1	-22.2%	
CNP(=O)(OC)Oc1ccc(C(C)(C)C)cc1Cl (stereo not given)	-11.4%	
c1csc(-c2ccc(-c3cccs3)s2)c1	-6.39%	
Cc1ccccc1OP(=O)(Oc1ccccc1C)Oc1ccccc1C	10%	
CCOP(=S)(S)OCC	-1.07%	
CC(C)[C@H](C(=O)O[C@H](C#N)c1cccc(Oc2ccccc2)c1)c1ccc(Cl)cc1	-2.58%	
O=[N+]([O-])c1cccc2cccnc12	-2.71%	
CCCCC(CC)COC(=O)OOC(C)(C)C (stereo not given)	3%	
O=[N+]([O-])c1cc(C(F)(F)F)c(Cl)c([N+](=O)[O-])c1Cl		16.2 µM (active)

Test system: not listed separately
Experiment: p53 small molecule agonists, cell-based qHTS assay (AID 1963582; active = well fitted activation curve with a large enough effect in the signal ratio in the repeat runs, not every such curve was filed as active; the % refers to the signal ratio)
Conditions: HCT-116 p53RE-bla reporter, beta-lactamase FRET ratio, 16 h; series mostly up to 66 µM; activation: at the top concentration
Summary of the method: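 In this cell-based concentration-response screen, a p53 response element drives beta-lactamase; cells received DMSO-borne compounds after 5 h culture and were incubated a further 16 h before FRET substrate development.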

Structure (SMILES)	activation
Oc1cc(Cl)cc(Cl)c1	-3.58%
CC(C)N(C(=O)COc1nnc(C(F)(F)F)s1)c1ccc(F)cc1	-1.61%
CCC(CC)(CNC(=O)CCCO)c1cccc(OC)c1	-0.774% [at 30.3 µM]
CC(C)(Cl)[N+](=O)[O-]	-0.523%
CCCCCCCCCCCCN(C)C	2.01%
CC(Cc1ccc2c(c1)OCO2)NO (stereo not given)	0.553%
CS(=O)(=O)c1ccc(C(=O)C2C(=O)CCCC2=O)c(Cl)c1COCC(F)(F)F	-0.897%
CC[C@@H](CO)NC(=O)[C@@H]1C=C2c3cccc4c3c(cn4C)C[C@H]2N(C)C1	-3.99% [at 30.3 µM]
NC(=O)CS(=O)C(c1ccccc1)c1ccccc1 (stereo not given)	-0.0849% [at 30.3 µM]
CCOP(=O)(OCC)Oc1cc(C)nc(C(C)C)n1	0.32%
CCOP(=S)(OCC)Oc1cc(C)nc(N(CC)CC)n1	-1.26%
CNP(=O)(OC)Oc1ccc(C(C)(C)C)cc1Cl (stereo not given)	0.498%
COC(=O)c1ccccc1S(=O)(=O)NC(=O)Nc1nc(C)nc(OC)n1	-0.837%
CCOP(=S)(S)OCC	-2.72%
O=[N+]([O-])c1cccc2cccnc12	-0.235%
CCCCC(CC)COC(=O)OOC(C)(C)C (stereo not given)	2.92%

Target: 5-hydroxytryptamine receptor 2A (Homo sapiens) (UniProt P28223)
Experiment: 5-hydroxytryptamine receptor 2A (HTR2A) small molecule antagonists, cell-based qHTS assay (AID 1963586); also: nearly all actives have a fitted effect of over 45% in size; also: potency is read from the fitted curve at half-maximal effect
Conditions: HTR2A-CHO cells, DOI-induced calcium flux, fluorescence; series mostly up to 61.5 µM; activity, negative = inhibition: at the top concentration
Summary of the method: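 Antagonist-mode intracellular calcium assay: DOI (4 nM) added after 5 min compound pre-incubation at room temperature to dye-loaded HTR2A-CHO cells. Fluorescence followed for 3 min, sampled every second.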

5-hydroxytryptamine receptor 2A (Homo sapiens), sequence (P28223 whole entry, looked up): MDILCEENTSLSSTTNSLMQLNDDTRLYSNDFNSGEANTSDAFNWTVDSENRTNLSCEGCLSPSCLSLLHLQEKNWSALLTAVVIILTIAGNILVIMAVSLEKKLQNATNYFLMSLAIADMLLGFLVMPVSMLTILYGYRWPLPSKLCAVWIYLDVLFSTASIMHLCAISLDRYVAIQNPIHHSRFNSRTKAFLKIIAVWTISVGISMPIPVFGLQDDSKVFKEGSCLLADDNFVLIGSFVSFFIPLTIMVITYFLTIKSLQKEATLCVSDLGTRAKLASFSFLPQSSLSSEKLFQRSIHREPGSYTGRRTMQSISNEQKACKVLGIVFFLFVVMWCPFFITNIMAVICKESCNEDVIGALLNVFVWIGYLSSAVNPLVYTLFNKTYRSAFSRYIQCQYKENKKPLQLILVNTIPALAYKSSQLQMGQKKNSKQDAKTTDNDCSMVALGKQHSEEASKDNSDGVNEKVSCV

Structure (SMILES)	activity, negative = inhibition	Potency
Oc1cc(Cl)cc(Cl)c1	-31.3%	
C=CC(=O)NCNC(=O)C=C	32.7%	
COc1ccc(C(c2ccc(OC)cc2)C(Cl)(Cl)Cl)cc1	39.4%	
CC(C)N(C(=O)COc1nnc(C(F)(F)F)s1)c1ccc(F)cc1	64.4%	
CCC(CC)(CNC(=O)CCCO)c1cccc(OC)c1	10.4% [at 28.5 µM]	
Oc1cccc(Cl)c1	29.4%	
CCOP(=S)(OCC)Oc1ccc(S(C)=O)cc1 (stereo not given)	-14.1%	
O=c1[nH]c2ccccc2o1	6.5%	
CN1C(=S)CN=C(c2ccccc2)c2cc(Cl)ccc21	-3.22% [at 28.5 µM]	
Oc1ccc(C2(c3ccc(O)cc3)c3ccccc3-c3ccccc32)cc1	-13.3%	
C[C@@H](N)[C@@H](O)c1ccccc1	2.02% [at 28.5 µM]	
CC(C)(Cl)[N+](=O)[O-]	-26.7%	
CC1(C)CN=C(NN=C(/C=C/c2ccc(C(F)(F)F)cc2)/C=C/c2ccc(C(F)(F)F)cc2)NC1	-4.67%	
CCCCCCCCCCCCN(C)C	-6.21%	
CCCCN(CCCC)C(=S)[S-].CCCCN(CCCC)C(=S)[S-].[Zn+2]	9.27%	
CCN(CC)C(=S)[S-].CCN(CC)C(=S)[S-].[Zn+2]	5.03%	
CC(Cc1ccc2c(c1)OCO2)NO (stereo not given)		0.91 µM (active)
CS(=O)(=O)c1ccc(C(=O)C2C(=O)CCCC2=O)c(Cl)c1COCC(F)(F)F	-2.15%	
CCOP(=O)(OCC)Oc1cc(C)nc(C(C)C)n1	-17.6%	
CNP(=O)(OC)Oc1ccc(C(C)(C)C)cc1Cl (stereo not given)	-17.7%	
O=C1C(=O)c2cccc3cccc1c23	2.31%	
N#Cc1cc(I)c(O)c(I)c1	-3.4%	
COC(=O)c1ccccc1S(=O)(=O)NC(=O)Nc1nc(C)nc(OC)n1	27.3%	
c1csc(-c2ccc(-c3cccs3)s2)c1	-0.494%	
Cc1ccccc1OP(=O)(Oc1ccccc1C)Oc1ccccc1C	-8.66%	
CCOP(=S)(S)OCC	2.03%	
CCCCC(CC)COC(=O)OOC(C)(C)C (stereo not given)	-19.5%	
O=[N+]([O-])c1cc(C(F)(F)F)c(Cl)c([N+](=O)[O-])c1Cl	-0.777%	
